Results: PubChem BioAssay (EPA / NIEHS)
Records with an inconclusive call do not appear. Activity calls are given as the source filed them. Rule for the calls: active = hit-call score of the fitted dose curve at least 0.9, where 1 is the maximum; inconclusive = response in the unintended direction; inactive = score below 0.9.

Each molecule was assayed against rat Neonicotinoid receptor (NNR), Chrna7 (gene 25302) (UniProt Q05941) (assay: NVS_LGIC_rNNR_BungSens: NovaScreen (NVS) Ligand-Gated Ion Channel Assay for rat Neonicotinoid receptor (NNR) (AID 2283315)).
rat Neonicotinoid receptor (NNR), Chrna7 (gene 25302), sequence (Q05941 whole entry, looked up): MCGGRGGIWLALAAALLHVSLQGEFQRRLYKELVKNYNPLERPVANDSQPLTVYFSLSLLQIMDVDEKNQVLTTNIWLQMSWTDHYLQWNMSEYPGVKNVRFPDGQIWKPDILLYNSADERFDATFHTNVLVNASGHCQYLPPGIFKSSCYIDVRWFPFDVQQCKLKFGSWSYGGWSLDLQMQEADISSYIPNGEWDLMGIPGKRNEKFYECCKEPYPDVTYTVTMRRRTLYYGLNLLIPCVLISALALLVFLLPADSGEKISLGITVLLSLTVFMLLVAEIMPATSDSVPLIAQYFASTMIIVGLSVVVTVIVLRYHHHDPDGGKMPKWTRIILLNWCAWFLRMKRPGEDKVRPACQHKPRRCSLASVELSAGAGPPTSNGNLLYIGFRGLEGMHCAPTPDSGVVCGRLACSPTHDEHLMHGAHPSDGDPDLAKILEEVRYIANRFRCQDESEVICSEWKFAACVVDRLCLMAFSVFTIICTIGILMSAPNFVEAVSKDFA
In short: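 Rat cortical membrane preparation incubated 2.5 h with tritiated or iodinated radioligand and test chemical. Bound radioactivity was filtered and counted by scintillation, and displacement was analysed against DMSO.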

Compound	outcome	AC50
CCCOc1nn(C(=O)NS(=O)(=O)c2ccccc2C(=O)OC)c(=O)n1C	inactive	–
CC(=NC#N)N(C)Cc1ccc(Cl)nc1	–	8.03 µM (active)
C[N+]1(C)CCCCC1	–	6.52 µM (active)
Cc1ccn2nc(S(=O)(=O)Nc3c(F)cccc3F)nc2n1	inactive	–
CCOP(=O)(OCC)Oc1cc(C)nc(C(C)C)n1	inactive	–

These molecules were tested against rat Vasopressin 1 Receptor (V1), Avpr1a (gene 25107) (UniProt P30560) (assay: NVS_GPCR_rV1: NovaScreen (NVS) G Protein-Coupled Receptor Assay for rat Vasopressin 1 Receptor (V1) (AID 2283316)).
rat Vasopressin 1 Receptor (V1), Avpr1a (gene 25107), sequence (P30560 whole entry, looked up): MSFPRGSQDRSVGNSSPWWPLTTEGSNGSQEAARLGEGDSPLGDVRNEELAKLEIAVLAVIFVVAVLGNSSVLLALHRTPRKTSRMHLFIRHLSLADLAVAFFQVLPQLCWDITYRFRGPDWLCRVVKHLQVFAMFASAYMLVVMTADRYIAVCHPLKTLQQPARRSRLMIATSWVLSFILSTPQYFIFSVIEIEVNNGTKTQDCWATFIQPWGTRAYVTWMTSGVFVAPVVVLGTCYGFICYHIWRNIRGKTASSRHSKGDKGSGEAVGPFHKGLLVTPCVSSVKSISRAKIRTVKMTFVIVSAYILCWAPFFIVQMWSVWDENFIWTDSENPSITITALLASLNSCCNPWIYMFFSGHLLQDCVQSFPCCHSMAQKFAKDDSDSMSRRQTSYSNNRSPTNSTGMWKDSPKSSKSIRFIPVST
Protocol: NVS_GPCR_rV1 is a biochemical, single-readout assay that uses extracted gene-proteins from Rat liver membranes in a tissue-based cell-free assay. Measurements were taken 1.5 hours after chemical dosing in a 48-well plate.NVS_GPCR_rV1 is one of one assay component(s) measured or calculated from the NVS_GPCR_rV1 assay. It is designed to make measurements of radioligand binding, a form of binding reporter, as detected with scintillation counting signals by Filter-based radiodetection technology.Data from the assay component NVS_GPCR_rV1 was analyzed into 1 assay endpoint. This assay endpoint, NVS_GPCR_rV1, was analyzed in the positive analysis fitting direction relative to DMSO as the negative control and baseline of activity. Using a type of binding reporter, loss-of-signal activity can be used to understand changes in the binding as they relate to the gene Avpr1a. Furthermore, this assay endpoint can be referred to as a primary readout, because the performed assay has only produced 1 assay endpoint. To generalize the intended target to other relatable targets, this assay endpoint is annotated to the gpcr intended target family, where the subfamily is rhodopsin-like receptor.
Binding assays used specific radioligands (tritiated, iodinated) with non-radioactive competitive displacement ligands in agonist or antagonist protocols (as indicated) and various reference compounds and inhibitors to titrate specific binding to receptors and transporters. Most enzyme assays (CYPs, kinases, phosphatases, proteases, HDACs) used recombinant protein and specific substrates (fluorescence mostly, some colorimetric and radioactive) and inhibitors, followed by a biochemical separation of substrate and product. All assays for the biochemical HTS were initially run in duplicate at a single concentration (10 uM for CYP450 assays and 25 uM for all others). Assay-chemical combinations meeting a pre-defined threshold (e.g., 30% inhibition and other criteria defined below) were then run in singleton concentration-response format with maximum concentration of 20 uM for CYPs and 50 uM for all others. Each assay was run with positive and negative controls, and concurrent controls on every plate. The follow-up (secondary) screen tested active chemical-pairs in concentration series, as well as a few additional assays not tested in the primary screen, some selected negative inactives, and several cases re-run in the concentration series for confirmatory purposes.

Compound	AC50
COc1ccc(C(=CC(=O)N2CCOCC2)c2ccc(Cl)cc2)cc1OC	6.22 µM (active)
COc1cccc(C(=O)NN(C(=O)c2cc(C)cc(C)c2)C(C)(C)C)c1C	0.491 µM (active)
CON=C(C(=O)OC)c1ccccc1CON=C(C)c1cccc(C(F)(F)F)c1	11.1 µM (active)
N#CSCSC#N	2.01 µM (active)

The molecules below were run against Voltage-dependent N-type calcium channel subunit alpha-1B (Rattus norvegicus) (UniProt Q02294) (assay: NVS_IC_rCaChN: NovaScreen (NVS) Ion Channel Assay for rat Calcium Channel, Type N (CaChN) (AID 2283317)).

Compound	outcome
CC[C@H](C)[C@H]1O[C@]2(C=C[C@@H]1C)C[C@@H]1C[C@@H](C/C=C(\C)[C@@H](O[C@H]3C[C@H](OC)[C@@H](O[C@H]4C[C@H](OC)[C@@H](NC)[C@H](C)O4)[C@H](C)O3)[C@@H](C)/C=C/C=C3\CO[C@@H]4[C@H](O)C(C)=C[C@@H](C(=O)O1)[C@]34O)O2	inactive
CCCCOC(=O)c1ccccc1C(=O)O	inactive
COP(=O)(OC)C(O)C(Cl)(Cl)Cl (stereo not drawn)	inactive
CCCCSP(=O)(SCCCC)SCCCC	inactive
